Among the data in PubChem BioAssay are growth inhibition, inhibition and outcome values, retold here.

Unmarked numbers belong to inactive results. For some of these results: Measured potencies and affinities stand elsewhere. Calls of active or inactive are those of the source. Unless noted, the rule behind the calls is not given here.

Assay [1] is described as follows: antimalarial activity against Dd2 strain (AID 2302;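 active = growth inhibition above 50% at the single 2 µM test dose, taken to imply half-maximal potency below 2 µM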;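 note: 0% = DMSO untreated growth and 100% = chloroquine plus artemisinin killed control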). The following applies: P. falciparum Dd2 in RBCs, LDH growth readout, 72 h; at 2 µM; stronger effect = higher value.
Assay [2] is described as follows: HepG2 cytotoxicity, primary screen, cytotoxicity control for P. falciparum antimalarial project, cell-based, ATP luminescence (AID 2303;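 active = inhibition above 50%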;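 note: 0% = DMSO wells and 100% = digitonin-killed cells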). Particulars: HepG2 viability, 24-48 h, at 10 µM, stronger effect = higher value.
The target in assay [3] is L-lactate dehydrogenase (Plasmodium falciparum (isolate CDC / Honduras)) (UniProt Q27743). The assay can be described thus: PfLDH activity inhibition – cell lysate, 3D7 strain, counter-screen for P. falciparum growth inhibition project (AID 2304).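 Note: 0% = vehicle and 100% = reference inhibitor.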 The following applies: P. falciparum 3D7 crude extract, LDH APAD/NBT absorbance; at 2 µM; stronger effect = higher value.
L-lactate dehydrogenase (Plasmodium falciparum (isolate CDC / Honduras)), sequence (Q27743 whole entry, looked up): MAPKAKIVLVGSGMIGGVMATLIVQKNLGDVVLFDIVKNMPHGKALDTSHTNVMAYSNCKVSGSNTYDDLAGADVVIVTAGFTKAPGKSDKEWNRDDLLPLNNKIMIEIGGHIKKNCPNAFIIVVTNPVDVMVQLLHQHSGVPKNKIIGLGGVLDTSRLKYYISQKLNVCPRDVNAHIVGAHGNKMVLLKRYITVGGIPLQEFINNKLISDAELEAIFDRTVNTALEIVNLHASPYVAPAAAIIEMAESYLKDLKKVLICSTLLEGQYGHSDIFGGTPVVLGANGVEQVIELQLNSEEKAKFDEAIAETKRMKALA
Assay [4] in a line: inhibition of 3D7 malaria parasite growth – strain 3D7 (AID 2306).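 Note: 0% = DMSO wells and 100% = chloroquine plus artemisinin control wells.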 Particulars: P. falciparum 3D7 erythrocytic growth, LDH absorbance, 72 h; at 2 µM; stronger effect = higher value.
Assay [5] has as its target Calcium-dependent protein kinase 1 (Plasmodium falciparum (isolate 3D7)) (UniProt P62344). Nature of the assay: PfCDPK1 kinase inhibitors, biochemical, TCAMS library (AID 1159585; cut-off not given, nearly all actives have IC50 up to about 0.98 µM;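 note: inhibitors leave more ATP so luminescence rises with inhibition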). The following applies: recombinant PfCDPK1, Kinase-Glo ATP depletion luminescence. Background: Kinase-Glo measures the ATP left after a reaction by luminescence.
The target of assay [6] is Plasmodium falciparum protein kinase 6 (PK6, PF3D7_1337100) (UniProt Q8IDW1). The assay can be described thus: PfPK6 kinase inhibitors, biochemical, TCAMS library (AID 1159586). The following applies: recombinant PfPK6, Kinase-Glo ATP depletion luminescence.
Plasmodium falciparum protein kinase 6 (PK6, PF3D7_1337100), sequence (Q8IDW1 1-305): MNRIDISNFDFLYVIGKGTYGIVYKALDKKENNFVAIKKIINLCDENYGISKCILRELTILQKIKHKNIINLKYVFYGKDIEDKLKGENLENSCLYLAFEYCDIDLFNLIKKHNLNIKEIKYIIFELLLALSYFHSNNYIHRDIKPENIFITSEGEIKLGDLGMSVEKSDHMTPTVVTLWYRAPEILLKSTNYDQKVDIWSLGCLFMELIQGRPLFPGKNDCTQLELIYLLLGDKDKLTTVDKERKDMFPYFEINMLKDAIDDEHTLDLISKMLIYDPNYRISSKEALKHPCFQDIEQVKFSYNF
Assay [7] has as its target Protein kinase 7 (PK7), Plasmodium falciparum 3D7 (PF3D7_0213400) (UniProt Q7YTF7). The assay can be described thus: inhibition of Plasmodium PK7 catalytic activity – biochemical, TCAMS antimalarial set, Kinase-Glo luminescence (AID 1159587). Particulars: recombinant PfPK7, Kinase-Glo ATP depletion luminescence.
The target in assay [8] is Calcium-dependent protein kinase 4 (Plasmodium falciparum (isolate 3D7)) (UniProt Q8IBS5). Nature of the assay: PfCDPK4 kinase inhibitors, biochemical, TCAMS library (AID 1159588; cut-off not given, nearly all actives have IC50 up to about 0.91 µM). Particulars: recombinant PfCDPK4, Kinase-Glo ATP depletion luminescence.
Calcium-dependent protein kinase 4 (Plasmodium falciparum (isolate 3D7)), sequence (Q8IBS5 whole entry, looked up): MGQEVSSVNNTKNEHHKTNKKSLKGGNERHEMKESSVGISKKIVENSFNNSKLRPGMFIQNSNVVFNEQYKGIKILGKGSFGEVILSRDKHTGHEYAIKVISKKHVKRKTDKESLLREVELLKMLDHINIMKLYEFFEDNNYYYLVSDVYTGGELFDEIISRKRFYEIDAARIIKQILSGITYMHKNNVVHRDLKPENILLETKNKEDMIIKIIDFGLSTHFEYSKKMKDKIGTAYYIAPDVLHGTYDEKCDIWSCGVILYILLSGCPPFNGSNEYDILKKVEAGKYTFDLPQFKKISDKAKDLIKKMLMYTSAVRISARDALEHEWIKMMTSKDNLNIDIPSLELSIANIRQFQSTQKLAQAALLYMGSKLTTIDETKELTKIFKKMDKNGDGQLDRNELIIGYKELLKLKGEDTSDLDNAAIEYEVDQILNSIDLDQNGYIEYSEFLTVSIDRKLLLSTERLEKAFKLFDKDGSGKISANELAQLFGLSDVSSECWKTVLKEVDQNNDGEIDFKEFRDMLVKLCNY

Calcium-dependent protein kinase 1 (Plasmodium falciparum (isolate 3D7)), sequence (P62344 whole entry, looked up): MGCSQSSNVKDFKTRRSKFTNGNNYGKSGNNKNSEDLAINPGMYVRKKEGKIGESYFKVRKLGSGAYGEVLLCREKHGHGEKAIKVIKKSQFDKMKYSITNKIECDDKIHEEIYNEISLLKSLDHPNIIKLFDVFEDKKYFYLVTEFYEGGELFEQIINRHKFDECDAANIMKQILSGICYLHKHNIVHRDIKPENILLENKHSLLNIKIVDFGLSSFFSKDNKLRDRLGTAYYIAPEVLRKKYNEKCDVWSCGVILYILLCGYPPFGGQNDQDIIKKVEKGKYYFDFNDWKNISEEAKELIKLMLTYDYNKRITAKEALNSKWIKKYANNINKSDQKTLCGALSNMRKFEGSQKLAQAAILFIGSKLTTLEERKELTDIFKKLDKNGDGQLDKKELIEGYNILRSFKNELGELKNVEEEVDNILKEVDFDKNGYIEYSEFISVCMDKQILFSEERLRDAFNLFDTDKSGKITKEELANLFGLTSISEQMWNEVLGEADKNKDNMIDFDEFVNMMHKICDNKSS
Protein kinase 7 (PK7), Plasmodium falciparum 3D7 (PF3D7_0213400), sequence (Q7YTF7 1-343): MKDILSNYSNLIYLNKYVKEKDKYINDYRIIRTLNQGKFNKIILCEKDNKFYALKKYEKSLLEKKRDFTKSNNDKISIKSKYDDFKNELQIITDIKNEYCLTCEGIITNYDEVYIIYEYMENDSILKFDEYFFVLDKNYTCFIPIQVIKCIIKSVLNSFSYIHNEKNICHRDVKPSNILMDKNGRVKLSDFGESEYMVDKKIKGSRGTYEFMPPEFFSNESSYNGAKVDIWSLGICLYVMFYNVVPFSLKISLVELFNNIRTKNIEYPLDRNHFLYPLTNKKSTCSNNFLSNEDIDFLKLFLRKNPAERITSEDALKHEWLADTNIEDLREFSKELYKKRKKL

As to `Cc1ncccc1C(=O)Nc1cccc(-c2cccc(-c3nc4c(C)cccc4[nH]3)c2)c1`, the growth inhibition was 69% (active) in assay [1] and 93% (active) in assay [4]. The inhibition (usually the change of the read-out against control, counted positive when it falls) in assay [2] is 6%; in assay [3] it was 4%. Further, the result in assay [5], in assay [6], in assay [7] and in assay [8] was inactive.
For the compound `Cc1ccc(CNC(=O)c2cc3c(=O)n4ccccc4nc3n(CCCN3CCOCC3)c2=N)cc1`, the growth inhibition is 5% in assay [1] and 92% (active) in assay [4]. The inhibition in assay [2] was 21%; in assay [3] it was -3%. In addition, the result in assay [5], in assay [6], in assay [7] and in assay [8] was inactive.
For `CC(=O)Nc1cccc(C(=O)Nc2ccc(-c3cccc(-c4nc5c(C)cccc5[nH]4)c3)cc2)c1`, the growth inhibition is 50% (active) in assay [1] and 100% (active) in assay [4]. Also, the inhibition in assay [2] is 86% (active); in assay [3], -4%. The outcome in assay [5], in assay [6], in assay [7] and in assay [8] was inactive.
`CN(C)CC(=O)NCC(NCCCNc1cc(=O)c2ccccc2[nH]1)c1cc(Br)cc(Br)c1` (stereo not given): the growth inhibition in assay [1] is 2%; in assay [4], 98% (active). Besides, the results for the inhibition in assay [2] and in assay [3] were 6% and 1%, respectively. The result in assay [5], in assay [6], in assay [7] and in assay [8] was inactive.
As to `Cc1cccc2[nH]c(-c3cccc(-c4cccc(C(=O)NCCN5CCCC5)c4)c3)nc12`, the growth inhibition in assay [1] was 75% (active); in assay [4], 100% (active). Besides, the results for the inhibition in assay [2] and in assay [3] were 21% and 1%, respectively. The result in assay [5], in assay [6], in assay [7] and in assay [8] was inactive.
Consider `O=S(=O)(NCCN1CCCC1)c1ccc(-c2ccc(CNCc3ccsc3)cc2)cc1F`, for which the growth inhibition is 40% in assay [1] and 96% (active) in assay [4]. In addition, the inhibition in assay [2] was 27%; in assay [3], 0%. Besides, the result in assay [5], in assay [6], in assay [7] and in assay [8] was inactive.
On to `Cc1cc(N[C@@H](CC(C)C)C(=O)NCCc2ccccc2)nc(NCCc2cccs2)n1`, for which the growth inhibition was 16% in assay [1] and 89% (active) in assay [4]. For the same compound, the inhibition in assay [2] was 0%; in assay [3], -3%. The result in assay [5], in assay [6], in assay [7] and in assay [8] was inactive.
On to `Cc1ccc(Cn2cnc3cc(C(=O)Nc4ccc(-c5ccc(CN(C)C)cc5)cc4)ccc3c2=O)o1`, for which the growth inhibition was 12% in assay [1] and 82% (active) in assay [4]. Further, the values for the inhibition in assay [2] and in assay [3] were 43% and -1%, respectively. Further, the result in assay [5], in assay [6], in assay [7] and in assay [8] was inactive.
For `Cc1nc2c(Nc3nc(-c4ccncc4)cs3)ncnc2n1-c1ccccc1Cl`, the figures for the growth inhibition in assay [1] and in assay [4] were 96% (active) and 97% (active), respectively. The inhibition is 14% in assay [2] and 0% in assay [3]. Besides, the result in assay [5], in assay [6], in assay [7] and in assay [8] was inactive.
As for `CCOC(=O)c1ccc(NC(=O)Nc2ccc(-c3cccc(-c4nc5c(C)cccc5[nH]4)c3)cc2)cc1`, the figures for the growth inhibition in assay [1] and in assay [4] were 100% (active) and 101% (active), respectively. For the same compound, the values for the inhibition in assay [2] and in assay [3] were 91% (active) and -2%, respectively. For the same compound, the outcome in assay [5], in assay [6], in assay [7] and in assay [8] was inactive.
Turning to `COc1ccc(Nc2cc(C)c3cc(NC(=O)c4ccncc4)ccc3n2)cc1`, the growth inhibition was 26% in assay [1] and 98% (active) in assay [4]. Besides, the inhibition is 0% in assay [2] and 2% in assay [3]. Also, the outcome in assay [5], in assay [6], in assay [7] and in assay [8] was inactive.
Regarding `Cc1ccccc1N1CCN(c2ccc(C(=O)NC3CC3)cn2)CC1`, the growth inhibition in assay [1] and in assay [4] was 96% (active) throughout. Also, the inhibition in assay [2] was 14%; in assay [3] it was 0%. Moreover, the outcome in assay [5], in assay [6], in assay [7] and in assay [8] was inactive.
Turning to `C=CCn1cc(C2CCN(CCCCNC(=O)c3sc(-c4ccc(C(F)(F)F)cc4)nc3CO)CC2)c2cc(OC)ccc21`, the figures for the growth inhibition in assay [1] and in assay [4] were 4% and 91% (active), respectively. The inhibition was 40% in assay [2] and 4% in assay [3]. For the same compound, the outcome in assay [5], in assay [6], in assay [7] and in assay [8] was inactive.
Take `O=C(NCc1ccc(Cl)c(Cl)c1)c1ccc(-c2nc3ccc(F)cc3[nH]2)cc1`: the growth inhibition is 9% in assay [1] and 93% (active) in assay [4]. The inhibition was 0% in assay [2] and 1% in assay [3]. In addition, the outcome in assay [5], in assay [6], in assay [7] and in assay [8] was inactive.
For the compound `Cc1ccc(S(=O)Cc2ccc(Cl)cc2)cc1` (stereo not given), the growth inhibition in assay [1] is 5%; in assay [4], 98% (active). Further, the results for the inhibition in assay [2] and in assay [3] were 8% and -2%, respectively. In addition, the outcome in assay [5], in assay [6], in assay [7] and in assay [8] was inactive.
As to `O=C(/C=C/c1ccc(Cl)c(Cl)c1)NCCCCCN1CCC(NC(=O)Nc2cccc(Cl)c2)CC1`, the growth inhibition in assay [1] was 13%; in assay [4], 102% (active). Also, the inhibition in assay [2] was 52% (active); in assay [3] it was -1%. In addition, the result in assay [5], in assay [6], in assay [7] and in assay [8] was inactive.
With `CS(=O)(=O)N1CC2(CCN(CCC(NC(=O)NCc3ccc(Cl)c(Cl)c3)c3ccc(Cl)c(Cl)c3)CC2)c2ccccc21` (stereo not given), the results for the growth inhibition in assay [1] and in assay [4] were 59% (active) and 89% (active), respectively. Besides, the inhibition is 19% in assay [2] and -8% in assay [3]. Moreover, the result in assay [5], in assay [6], in assay [7] and in assay [8] was inactive.
In the case of `COc1ccc(CN2CCC(CNC(C)c3cccc4ccccc34)CC2)cc1` (stereo not given), the values for the growth inhibition in assay [1] and in assay [4] were 26% and 102% (active), respectively. The inhibition was 58% (active) in assay [2] and -2% in assay [3]. Further, the result in assay [5], in assay [6], in assay [7] and in assay [8] was inactive.
`Cc1cccc2[nH]c(-c3ccc(-c4cccc(NC(=O)COc5ccccc5C(N)=O)c4)s3)nc12`: the growth inhibition in assay [1] is 19%; in assay [4] it was 99% (active). For the same compound, the inhibition was 80% (active) in assay [2] and -6% in assay [3]. Further, the outcome in assay [5], in assay [6], in assay [7] and in assay [8] was inactive.
Turning to `CCNc1cc(C(=O)N[C@@H](Cc2ccccc2)[C@H](O)CNC2CCC(C)(C)C2)cc(N2CCCCS2(=O)=O)c1` (stereo not given in full), the growth inhibition in assay [1] is 98% (active); in assay [4] it was 96% (active). Also, the inhibition is 3% in assay [2] and 6% in assay [3]. In addition, the outcome in assay [5], in assay [6], in assay [7] and in assay [8] was inactive.
